The target of assay [1] is Mitogen-activated protein kinase 14 (Homo sapiens) (UniProt Q16539). Particulars: at 1 µM.
For assay [2] the target is unchanged. Particulars: at 10 µM.
The target of assay [3] is Mitogen-activated protein kinase 11 (Homo sapiens) (UniProt Q15759). Particulars: at 1 µM.
Assay [4] has the same target. Particulars: at 10 µM.
The target of assay [5] is T1, Mitogen-activated protein kinase 12 (Homo sapiens) (UniProt P53778).
T1 sequence (whole entry): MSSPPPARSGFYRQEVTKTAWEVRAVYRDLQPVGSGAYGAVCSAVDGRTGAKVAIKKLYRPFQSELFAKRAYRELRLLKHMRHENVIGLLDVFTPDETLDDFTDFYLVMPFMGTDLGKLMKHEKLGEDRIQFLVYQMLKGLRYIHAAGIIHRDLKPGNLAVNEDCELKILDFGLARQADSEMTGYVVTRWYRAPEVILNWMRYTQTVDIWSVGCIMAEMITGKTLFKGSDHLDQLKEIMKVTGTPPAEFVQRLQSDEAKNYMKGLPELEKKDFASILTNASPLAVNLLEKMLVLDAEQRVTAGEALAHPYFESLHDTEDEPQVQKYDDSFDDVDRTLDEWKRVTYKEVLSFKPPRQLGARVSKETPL
The conditions noted are these: at 1 µM.

Assay [6] has as its target T1, Mitogen-activated protein kinase 12 (Homo sapiens). The conditions noted are these: at 10 µM.
Assay [7] deals with T2, Mitogen-activated protein kinase 13 (Homo sapiens) (UniProt O15264).
T2 sequence (whole entry): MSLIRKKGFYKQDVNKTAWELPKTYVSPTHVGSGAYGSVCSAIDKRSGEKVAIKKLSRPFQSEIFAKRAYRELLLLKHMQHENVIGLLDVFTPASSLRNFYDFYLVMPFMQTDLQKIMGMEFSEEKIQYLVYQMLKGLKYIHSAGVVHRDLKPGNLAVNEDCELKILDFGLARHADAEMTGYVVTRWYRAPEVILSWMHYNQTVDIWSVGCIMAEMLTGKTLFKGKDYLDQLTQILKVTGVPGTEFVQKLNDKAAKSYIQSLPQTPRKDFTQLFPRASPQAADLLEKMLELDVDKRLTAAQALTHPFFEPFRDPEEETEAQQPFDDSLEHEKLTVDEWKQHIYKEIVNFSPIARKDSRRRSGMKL
Particulars: at 1 µM.

Assay [8] has as its target T2, Mitogen-activated protein kinase 13 (Homo sapiens). The conditions noted are these: at 10 µM.
The target of assay [9] is T3, Serine/threonine-protein kinase Sgk1 (Homo sapiens) (UniProt O00141).
T3 sequence (whole entry): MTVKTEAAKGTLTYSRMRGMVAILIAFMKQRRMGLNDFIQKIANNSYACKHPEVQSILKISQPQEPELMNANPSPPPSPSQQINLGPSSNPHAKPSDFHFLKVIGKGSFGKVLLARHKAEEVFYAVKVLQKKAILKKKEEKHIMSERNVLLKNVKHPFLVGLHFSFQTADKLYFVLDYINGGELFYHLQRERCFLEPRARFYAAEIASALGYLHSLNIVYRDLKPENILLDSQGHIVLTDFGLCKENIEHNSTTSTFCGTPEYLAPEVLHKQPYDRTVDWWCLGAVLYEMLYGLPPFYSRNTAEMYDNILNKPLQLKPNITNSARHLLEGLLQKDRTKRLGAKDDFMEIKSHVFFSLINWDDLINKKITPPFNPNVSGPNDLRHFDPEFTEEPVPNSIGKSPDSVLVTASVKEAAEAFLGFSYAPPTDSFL
The conditions noted are these: at 1 µM.

Assay [10] deals with T3, Serine/threonine-protein kinase Sgk1 (Homo sapiens). The conditions noted are these: at 10 µM.
Assay [11] has as its target T4, Serine/threonine-protein kinase Sgk2 (Homo sapiens) (UniProt Q9HBY8).
T4 sequence (whole entry): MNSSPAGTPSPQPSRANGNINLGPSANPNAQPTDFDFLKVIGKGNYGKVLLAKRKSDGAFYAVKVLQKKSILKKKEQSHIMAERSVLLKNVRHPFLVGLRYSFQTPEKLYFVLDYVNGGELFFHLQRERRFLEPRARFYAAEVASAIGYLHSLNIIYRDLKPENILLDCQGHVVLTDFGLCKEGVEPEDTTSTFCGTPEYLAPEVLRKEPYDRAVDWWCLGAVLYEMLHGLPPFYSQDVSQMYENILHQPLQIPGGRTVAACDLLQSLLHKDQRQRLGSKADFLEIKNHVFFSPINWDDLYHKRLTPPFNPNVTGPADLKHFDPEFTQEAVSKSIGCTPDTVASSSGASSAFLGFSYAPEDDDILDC
Particulars: at 1 µM.

In assay [12] the target is T4, Serine/threonine-protein kinase Sgk2 (Homo sapiens). Particulars: at 10 µM.
For assay [13], the target named is T5, Serine/threonine-protein kinase Sgk3 (Homo sapiens) (UniProt Q96BR1).
T5 sequence (whole entry): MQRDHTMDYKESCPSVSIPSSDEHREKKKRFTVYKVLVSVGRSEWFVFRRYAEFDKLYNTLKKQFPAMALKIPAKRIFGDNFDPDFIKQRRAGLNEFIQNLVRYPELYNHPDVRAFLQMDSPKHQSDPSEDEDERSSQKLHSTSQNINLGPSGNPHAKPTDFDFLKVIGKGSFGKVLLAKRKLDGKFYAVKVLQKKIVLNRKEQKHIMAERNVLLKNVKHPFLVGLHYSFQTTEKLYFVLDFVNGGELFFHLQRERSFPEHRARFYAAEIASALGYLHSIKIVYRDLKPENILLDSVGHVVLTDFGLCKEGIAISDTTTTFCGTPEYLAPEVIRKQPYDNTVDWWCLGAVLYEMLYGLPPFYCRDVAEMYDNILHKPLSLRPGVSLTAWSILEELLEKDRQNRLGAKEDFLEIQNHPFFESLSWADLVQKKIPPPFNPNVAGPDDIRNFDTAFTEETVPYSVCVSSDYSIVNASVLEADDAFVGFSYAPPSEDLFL
Particulars: at 1 µM.

For assay [14], the target named is T5, Serine/threonine-protein kinase Sgk3 (Homo sapiens). The conditions noted are these: at 10 µM.
The target of assay [15] is Serine/threonine-protein kinase SIK1 (Homo sapiens) (UniProt P57059). Particulars: at 1 µM.
The target is the same in assay [16]. Particulars: at 10 µM.
Assay [17] concerns the target SRSF protein kinase 1 (Homo sapiens) (UniProt Q96SB4). Particulars: at 1 µM.
Assay [18] has the same target. The conditions noted are these: at 10 µM.
For assay [19], the target named is SRSF protein kinase 2 (Homo sapiens) (UniProt P78362). Particulars: at 1 µM.
Assay [20] shares this target. The conditions noted are these: at 10 µM.

Chain of SRSF protein kinase 1 (Homo sapiens) (Q96SB4 whole entry): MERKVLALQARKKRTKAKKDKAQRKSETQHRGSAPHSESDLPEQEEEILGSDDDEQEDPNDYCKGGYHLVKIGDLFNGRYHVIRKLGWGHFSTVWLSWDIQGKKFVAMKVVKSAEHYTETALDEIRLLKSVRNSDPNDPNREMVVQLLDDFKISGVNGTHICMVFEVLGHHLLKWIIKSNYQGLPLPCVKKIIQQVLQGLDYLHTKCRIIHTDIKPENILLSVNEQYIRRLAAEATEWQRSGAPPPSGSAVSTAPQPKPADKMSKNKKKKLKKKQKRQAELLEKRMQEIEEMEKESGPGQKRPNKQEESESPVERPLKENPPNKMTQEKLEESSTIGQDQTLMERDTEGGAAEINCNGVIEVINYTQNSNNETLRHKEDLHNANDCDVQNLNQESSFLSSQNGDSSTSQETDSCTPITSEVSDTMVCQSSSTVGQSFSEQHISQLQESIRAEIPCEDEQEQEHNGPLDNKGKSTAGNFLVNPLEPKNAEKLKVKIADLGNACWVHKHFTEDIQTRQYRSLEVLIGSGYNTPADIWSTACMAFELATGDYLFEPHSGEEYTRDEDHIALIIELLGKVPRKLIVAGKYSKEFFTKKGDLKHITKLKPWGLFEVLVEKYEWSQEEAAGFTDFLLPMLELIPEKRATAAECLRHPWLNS
Chain of Serine/threonine-protein kinase SIK1 (Homo sapiens) (P57059 whole entry): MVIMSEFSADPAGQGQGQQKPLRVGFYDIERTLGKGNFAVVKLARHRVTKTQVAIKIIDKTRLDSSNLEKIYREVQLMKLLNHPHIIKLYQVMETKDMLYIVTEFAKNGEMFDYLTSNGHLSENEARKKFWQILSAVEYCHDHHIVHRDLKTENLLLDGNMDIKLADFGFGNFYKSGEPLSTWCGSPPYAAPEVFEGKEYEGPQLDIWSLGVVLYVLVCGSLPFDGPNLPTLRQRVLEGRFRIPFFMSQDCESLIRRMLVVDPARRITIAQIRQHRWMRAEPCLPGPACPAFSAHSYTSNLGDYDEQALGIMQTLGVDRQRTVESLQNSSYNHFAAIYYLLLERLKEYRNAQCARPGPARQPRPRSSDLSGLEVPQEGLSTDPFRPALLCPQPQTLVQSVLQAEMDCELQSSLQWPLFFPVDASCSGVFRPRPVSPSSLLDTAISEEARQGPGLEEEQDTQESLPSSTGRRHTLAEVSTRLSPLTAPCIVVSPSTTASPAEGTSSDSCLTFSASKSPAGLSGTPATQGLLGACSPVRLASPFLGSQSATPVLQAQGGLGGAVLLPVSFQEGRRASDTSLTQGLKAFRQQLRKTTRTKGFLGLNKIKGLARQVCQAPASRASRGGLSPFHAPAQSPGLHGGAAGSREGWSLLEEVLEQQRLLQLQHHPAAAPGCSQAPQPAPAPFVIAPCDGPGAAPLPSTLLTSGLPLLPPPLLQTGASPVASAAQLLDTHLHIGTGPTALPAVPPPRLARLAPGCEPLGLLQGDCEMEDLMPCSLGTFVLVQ
Chain of SRSF protein kinase 2 (Homo sapiens) (P78362 whole entry, looked up): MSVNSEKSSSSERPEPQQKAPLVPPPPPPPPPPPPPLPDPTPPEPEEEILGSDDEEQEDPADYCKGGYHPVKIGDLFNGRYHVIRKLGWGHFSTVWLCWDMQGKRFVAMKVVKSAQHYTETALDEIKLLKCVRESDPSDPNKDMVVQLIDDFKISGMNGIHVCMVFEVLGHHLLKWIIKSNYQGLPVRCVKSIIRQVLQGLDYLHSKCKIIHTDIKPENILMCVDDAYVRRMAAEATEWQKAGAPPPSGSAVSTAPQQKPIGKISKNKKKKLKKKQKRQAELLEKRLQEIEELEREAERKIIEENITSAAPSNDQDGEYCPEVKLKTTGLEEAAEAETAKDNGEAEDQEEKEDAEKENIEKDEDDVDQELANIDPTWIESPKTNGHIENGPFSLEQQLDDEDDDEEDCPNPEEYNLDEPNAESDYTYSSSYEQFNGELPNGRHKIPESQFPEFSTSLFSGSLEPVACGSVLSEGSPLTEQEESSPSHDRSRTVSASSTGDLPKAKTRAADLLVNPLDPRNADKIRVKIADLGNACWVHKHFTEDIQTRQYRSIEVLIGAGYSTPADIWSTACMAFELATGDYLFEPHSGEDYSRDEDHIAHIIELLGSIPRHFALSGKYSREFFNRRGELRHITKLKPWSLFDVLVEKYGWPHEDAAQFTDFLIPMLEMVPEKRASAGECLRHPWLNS
Chain of Mitogen-activated protein kinase 14 (Homo sapiens) (Q16539 whole entry): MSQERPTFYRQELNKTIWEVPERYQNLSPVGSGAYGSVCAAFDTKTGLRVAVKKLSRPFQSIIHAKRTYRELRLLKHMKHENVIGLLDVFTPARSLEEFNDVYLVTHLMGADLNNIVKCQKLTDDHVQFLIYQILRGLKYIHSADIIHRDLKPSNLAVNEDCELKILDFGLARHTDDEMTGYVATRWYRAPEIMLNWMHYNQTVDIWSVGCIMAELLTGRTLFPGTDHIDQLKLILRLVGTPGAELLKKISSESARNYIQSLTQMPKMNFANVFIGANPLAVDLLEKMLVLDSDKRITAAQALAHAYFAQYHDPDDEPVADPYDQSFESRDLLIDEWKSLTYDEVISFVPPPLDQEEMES
Chain of Mitogen-activated protein kinase 11 (Homo sapiens) (Q15759 whole entry): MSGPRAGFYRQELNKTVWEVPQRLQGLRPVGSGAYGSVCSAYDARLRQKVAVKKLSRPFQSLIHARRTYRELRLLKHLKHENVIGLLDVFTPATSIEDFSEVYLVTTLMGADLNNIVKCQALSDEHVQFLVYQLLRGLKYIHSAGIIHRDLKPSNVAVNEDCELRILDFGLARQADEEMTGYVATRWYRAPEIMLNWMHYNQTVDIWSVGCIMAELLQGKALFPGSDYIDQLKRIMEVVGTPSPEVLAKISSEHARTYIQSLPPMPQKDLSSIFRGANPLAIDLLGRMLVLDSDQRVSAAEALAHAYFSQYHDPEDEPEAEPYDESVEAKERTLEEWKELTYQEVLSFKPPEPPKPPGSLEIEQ

Take `COC(=O)[C@@]1(O)C[C@H]2O[C@]1(C)n1c3ccccc3c3c4c(c5c6ccccc6n2c5c31)C(=O)NC4`: the residual activity in assay [1] stood at 92%; in [2] it was 67%; in assay [3] it was 77%; in assay [4] it was 29%; in assay [5] it was 23%; in assay [6], 2%. Besides, the residual activity was found to be 58% in [7]; 10% in assay [8]; 4% in assay [9]; 1% in assay [10]; 7% in [11]; 1% in assay [12]. The residual activity in assay [13] is 47%; in [14] it was 13%; in assay [15] it was 0%; in [16], 0%; in assay [17], 67%; in assay [18] it was 14%. Further, the values for the residual activity in [19] and in assay [20] were 97% and 52%, respectively.

Regarding `O=C1NC(=O)C(c2cn(CCCn3ccnc3)c3ccccc23)=C1Nc1ccccc1`, the residual activity came out at 104% in assay [5] and 100% in [6].

For `CN[C@@H]1C[C@H]2O[C@@](C)([C@@H]1OC)n1c3ccccc3c3c4c(c5c6ccccc6n2c5c31)C(=O)NC4`, the residual activity in assay [1] was 81%; in [2], 79%; in assay [3], 97%; in [4] it was 89%.

In the case of `O=C1C(Cl)=C(N2C(=O)CCC2=O)C(=O)c2ccccc21`, the residual activity in assay [5] turned out to be 96%; in assay [6], 99%.

In the case of `N#C/C(=C1/Nc2ccccc2S1)c1ccnc(NCCc2cccnc2)n1`, the results for the residual activity in [5] and in assay [6] were 96% and 72%, respectively.

Consider `CC(=O)c1ccc(N2CCOCC2)cc1O`, for which the residual activity in assay [5] was determined as 110%; in assay [6], 102%.

Turning to `CO[C@H]1[C@@H](OC)C[C@H](C)[C@@H](OC)C2=CC(=O)C=C(NC(=O)/C(C)=C/C=C/[C@H](OC)[C@@H](OC(N)=O)/C(C)=C/[C@@H]1C)C2=O`, the residual activity in assay [1] stood at 95%; in [2], 106%; in assay [5] it was 110%; in assay [6], 99%; in assay [13], 95%.

In the case of `N/C(=N\[N+](=O)[O-])N/N=C\c1ccc(-c2cccc([N+](=O)[O-])c2)o1`, the residual activity is 81% in [1]; 91% in [2]; 127% in [13]; 81% in assay [14]; 99% in [19]; 88% in assay [20].

As to `O=C1Nc2ccccc2/C1=C1/Nc2ccccc2/C1=N\OCCC(O)CO` (configuration not stated), in assay [5], the residual activity turned out to be 95%.

Regarding `O=C(CCCc1ccc(-c2ccccc2F)cc1)Nc1ccc(O)cc1`, the residual activity was found to be 101% in assay [5] and 100% in [6].

With `CC(C)c1nn(-c2c(Cl)cccc2Cl)c2nc(Cc3ccc(OCCO)cc3)[nH]c(=O)c12`, the residual activity worked out at 105% in assay [5] and 101% in assay [6].

For `Oc1ccc(-c2nc(-c3ccc(F)cc3)c(-c3ccncc3)[nH]2)cc1`, the residual activity in assay [1] was 1%; in assay [2], 1%; in assay [5], 112%; in assay [6], 67%; in assay [13], 109%.

For `CC(C)[C@H](CO)Nc1nc(Nc2cccc(Cl)c2)c2ncn(C(C)C)c2n1`, the residual activity in assay [1] worked out at 88%; in assay [2], 80%; in assay [3], 101%; in [4], 96%; in [6], 98%; in [14] it was 97%. The residual activity in assay [15] was 85%; in assay [16], 16%; in [17], 52%; in assay [18], -1%; in [19], 32%; in [20] it was 2%.

With `Cc1cccc(-c2[nH]c(C(C)(C)C)nc2-c2ccc3c(c2)OCO3)n1`, the residual activity in assay [5] came out at 104%; in assay [6], 100%.

As to `O=[N+]([O-])/C=C/c1ccc2c(c1)OCO2`, the residual activity is 93% in assay [1]; 105% in assay [2]; 102% in assay [3]; 110% in [4]; 107% in assay [5]; 99% in assay [6]. In addition, the residual activity in assay [7] was 103%; in assay [8] it was 98%; in assay [9], 76%; in assay [10], 105%; in assay [11] it was 89%; in assay [12], 66%. Further, the residual activity in assay [13] came out at 110%; in assay [14], 87%; in assay [15], 100%; in [16], 112%; in [17], 111%; in assay [18], 99%. The residual activity in assay [19] was 97%; in assay [20], 98%.

The record behind these values is ChEMBL document CHEMBL2218924, “A broad activity screen in support of a chemogenomic map for kinase signalling research and drug discovery” (Biochem J, 2013).
